An excerpt weighted towards active compounds, which were near 18% of everything screened.
DT40 TDP1 CPT – growth inhibition of DT40 Tdp1-/-;hTDP1 cells with camptothecin (screen for TDP1 inhibitors); chicken DT40 Tdp1-/-;hTDP1 cells + 20 nM CPT, ATP luminescence, 48 h; Potency, µM (doses to about 46.2 µM), inactives show at the top dose activity change, negative = growth inhibition, hits mostly inhibitors; 12% of 420,000 active; also: nearly all actives have a fitted effect of over 55% in size
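Cell growth measured by CellTiter-Glo luminescence after a minimum 48 h, 37 C compound exposure with 20 nM CPT in Tdp1-knockout DT40 cells stably expressing hTDP1, seeded 400/well; qHTS titration format.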
KAT2A inh – GCN5L2 (KAT2A) acetyltransferase inhibition; Q92830; GCN5L2 HAT assay, ThioGlo1 CoA-SH fluorescence; Potency, µM (top dose mostly 58.9 µM), for inactives: at the highest dose activity change, negative = inhibition, hits mostly inhibitors; 0.21% of 390,000 active; AID 504327
Target sequence (Q92830 whole entry, looked up): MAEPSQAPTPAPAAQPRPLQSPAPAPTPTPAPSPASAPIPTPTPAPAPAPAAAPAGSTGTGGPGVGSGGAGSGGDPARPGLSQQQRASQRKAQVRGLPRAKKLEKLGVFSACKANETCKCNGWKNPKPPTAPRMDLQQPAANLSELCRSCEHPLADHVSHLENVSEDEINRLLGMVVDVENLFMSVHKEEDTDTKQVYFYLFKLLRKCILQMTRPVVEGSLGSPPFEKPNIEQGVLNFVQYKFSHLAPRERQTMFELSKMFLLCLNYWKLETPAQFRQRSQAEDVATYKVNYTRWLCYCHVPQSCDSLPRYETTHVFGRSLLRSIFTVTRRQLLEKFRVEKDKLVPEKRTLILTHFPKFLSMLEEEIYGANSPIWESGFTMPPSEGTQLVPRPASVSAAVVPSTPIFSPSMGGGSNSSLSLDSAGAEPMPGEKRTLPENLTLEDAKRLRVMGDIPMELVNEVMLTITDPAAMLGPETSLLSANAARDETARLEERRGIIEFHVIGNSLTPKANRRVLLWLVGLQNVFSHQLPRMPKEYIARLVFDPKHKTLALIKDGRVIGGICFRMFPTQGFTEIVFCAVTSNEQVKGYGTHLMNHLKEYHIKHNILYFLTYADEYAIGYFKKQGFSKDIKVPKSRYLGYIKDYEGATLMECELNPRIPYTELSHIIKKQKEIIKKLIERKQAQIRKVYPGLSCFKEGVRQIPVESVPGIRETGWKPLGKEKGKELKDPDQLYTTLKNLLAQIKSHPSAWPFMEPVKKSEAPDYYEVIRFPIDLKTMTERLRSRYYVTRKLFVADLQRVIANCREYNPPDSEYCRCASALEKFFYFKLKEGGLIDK
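Compounds, pin-transferred from DMSO stocks, meet 20nM GCN5L2 for 15 min before the reaction begins with H3(1-25) peptide (75uM) and acetyl-CoA (70uM). Thiol-reactive ThioGlo1 reports CoA release over 20 min at room temperature.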
TDP1 inh – TDP1 (human) enzyme inhibition. Potency, µM (highest dose often 130 µM), inactives show at the highest dose activity change, negative = inhibition, actives largely listed as inhibitors. 0.28% of 350,000 active. recombinant TDP1, AlphaScreen DNA substrate cleavage; also: nearly all actives have a fitted effect of over 40% in size
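Signal: AlphaScreen proximity between streptavidin donor and anti-FITC acceptor beads on intact substrate. Reaction: Tdp1 1 nM, substrate 15 nM final, 5 min RT after 15 min compound preincubation.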
DT40 TDP1 no CPT – qHTS for Inhibitors of human tyrosyl-DNA phosphodiesterase 1 (TDP1): qHTS in cells in absence of CPT; DT40 Tdp1-/- hTDP1 cells, no CPT, ATP luminescence, 48 h; Potency, µM (highest dose often 46.2 µM), for inactives: at the top dose activity change, negative = growth inhibition, actives largely listed as inhibitors; 15% of 420,000 active; also: nearly all actives have a fitted effect of over 55% in size
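Growth of hTDP1-complemented DT40 Tdp1-knockout cells is measured by ATP luminescence after at least 48 hr compound exposure at 37 °C, with DMSO substituting for the 20 nM CPT used in the parallel screen.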
PLK1 PBD inh – inhibitors of human PLK1 polo-box domain binding | P53350 | Plk1 PBD binding of FITC phosphopeptide, fluorescence polarization | Potency, µM, for inactives: max response, negative = inhibition, most hits filed as inhibitors | 2.8% of 360,000 active | AID 720504; also: series mostly up to about 57 µM; nearly all actives have a fitted effect of over 65% in size
VDR inhibitor – vitamin D3 receptor (human) inhibition; AID 504847; P11473; Potency, µM, for inactives: max response, negative = inhibition, actives largely listed as inhibitors; VDR-SRC2-3 peptide fluorescence polarization, 2 h; 0.93% of 400,000 active
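Fluorescence polarization assay of small-molecule disruption of VDR binding to coregulator peptide SRC2-3. Compounds and controls pin-transferred, then read after 2 h incubation at ambient room temperature.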
Active calls of the source: *; u = inconclusive; x = no result given; [ ] = dose if it differs, or a comment. Calls follow the shape of the dose curve; as a rule, active = well fitted curve in the direction sought with a large enough effect; inconclusive = small, poorly fitted or top-dose-only effect, or another doubt; inactive = no such curve, though single readings can be large; an effect the other way counts as inactive or inconclusive. % is scaled to controls: 0 for no effect and ±100 for the full control effect; potency is read from the fitted curve at half-maximal effect.

SMILES	DT40 TDP1 CPT	KAT2A inh	TDP1 inh	DT40 TDP1 no CPT	PLK1 PBD inh	VDR inhibitor
CCc1ccc(NC(=O)CSc2nccn(-c3ccc4c(c3)OCCO4)c2=O)cc1	18.4µM*	-2.8%	x	u	-17.2%	u
CCN(CC)S(=O)(=O)c1ccc2c(c1)N(CC(=O)Nc1c(C)cccc1C)C(=O)CO2	2.3%	-6.2%	-1.2%	-3.2%	x	-20.0%
COc1ccc(C(=O)Nc2nc(-c3ccc([N+](=O)[O-])cc3)c(-c3ccc(OC)cc3)s2)cc1	u	-0.3%	0.6%	10.3µM*	6.1%	-12.8%
O=C(O)C1CC=CCC1C(=O)Nc1ccc2c(c1)CCC2 (stereo unspecified)	-18.4%	-1.2%	-0.1%	-4.3%	0.0%	11.2%
COc1ccc(OC)c(CNC(=O)c2nn(C)c3c2CSc2ccccc2-3)c1	20.6µM*	-8.9%	5.7%	u	x	11.5%
O=C(NCC(c1cccs1)S(=O)(=O)c1cccs1)c1ccc(C(F)(F)F)cc1 (stereo unspecified)	u	-12.1%	0.0%	u	x	-2.3%
CCOc1cc(CNCCc2ccccc2)ccc1OCC(=O)NC(C)(C)C	18.4µM*	0.5%	-0.6%	20.6µM*	u	u
Cc1cccc(NC(=O)c2ccc(C(=O)Nc3cccc(C)c3)nc2)c1	2.59µM*	2.3%	5.3%	16.4µM*	-7.6%	-3.3%
CN(C)C(=O)NC(NC(=S)Nc1ccccc1)C(Cl)(Cl)Cl (stereo unspecified)	u	-4.3%	-5.7%	-28.9%	11.9µM*	u
Cc1cc(C)c(C)c(S(=O)(=O)N2CCN(CC(=O)Nc3ccc([N+](=O)[O-])cc3)CC2)c1C	-5.3%	-0.9%	5.9%	-24.0%	-8.0%	-11.6%
CC1CCN(C(=O)COC(=O)Cc2ccc(Br)cc2)CC1	24.1%	-7.2%	x	2.0%	5.4%	-5.3%
O=C(N=Nc1c(O)[nH]c2ccc(F)cc12)c1ccc(NS(=O)(=O)c2cccs2)cc1	33.1%	-2.2%	-20.8%	9.5%	-6.1%	22.3%
CCOC(=O)C(=O)N=Nc1c(O)n(C)c2ccccc12	-6.3%	-16.4%	2.4%	17.9%	-9.4%	-11.2%
Cc1ncc(C[n+]2csc(CCOC(=O)C34CC5CC(CC(C5)C3)C4)c2C)c(N)n1	u	0.0%	1.2%	u	-7.8%	9.5%
NC(=O)c1ccsc1NC(=O)CSc1nncs1	-9.3%	-3.8%	4.8%[0.505 µM]	-7.3%	-13.4%	3.7%
COc1ccc(S(=O)(=O)N2CCN(C(=O)NCc3ccccc3)CC2)cc1	u	-18.1%	4.1%	-13.9%	1.6%	9.0%
CC(=O)NCCn1c(SCc2ccc(C)cc2C)nc2ccccc2c1=O	10.3µM*	-3.7%	8.6%	8.2µM*	-7.5%	-21.4%
CCN(CC)CCOc1ccc2c(c1)C(=NO)c1cc(OCCN(CC)CC)ccc1-2	18.4µM*	-21.4%	-5.0%	18.4µM*	-7.2%	-15.5%
CC(CNC(=O)CC(C)(C)C)NC(=O)CC(C)(C)C (stereo unspecified)	0.6%	-0.6%	-7.7%	10.6%	-8.5%	-0.4%
CC(=O)c1ccccc1OCCn1nc(C(=O)O)c2ccccc2c1=O	-3.1%	-0.2%	8.8%	16.4µM*	-14.1%	-6.9%
CCOC(=O)CNC(=O)c1cccnc1	1.9%	23.9%	-9.5%	0.8%	23.8µM*	-3.7%
CN(c1ccc(Cl)cc1)c1cc2c(c3c1ccn3C)C1CCC2O1 (stereo unspecified)	u	x	x	23.1µM*	-5.8%	x
COc1ccc(NC(=O)c2c(C)nn(Cc3ccccc3)c2Cl)cc1S(=O)(=O)N1CCOCC1	-29.7%	-6.4%	-2.6%	-27.4%	-13.3%	-18.5%
COCCCN(C(=O)c1ccccc1)c1nc(-c2ccc(OC)cc2)cs1	18.4µM*	-13.5%	0.9%	16.4µM*	-8.6%	-22.5%
O=C(CSc1nnc(C2COc3ccccc3O2)o1)N1CCCC1 (stereo unspecified)	-14.9%	1.1%	5.8%	-19.5%	21.2µM*	u
SMILES	DT40 TDP1 CPT	KAT2A inh	TDP1 inh	DT40 TDP1 no CPT	PLK1 PBD inh	VDR inhibitor
Cn1cc(S(=O)(=O)Nc2ccc(F)c(Cl)c2)c(=O)n(C)c1=O	-2.8%	1.3%	x	4.8%	-7.7%	-9.6%
C#CCOc1c(Br)cc(/C=N/O)cc1OCC	-16.7%	2.1%	2.5%	29.1µM*	-14.2%	-28.5%
NC(=O)c1cccc(-c2ccnc3c2CC(C(=O)NCCC(F)(F)F)O3)c1 (stereo unspecified)	u	x	x	-20.2%	-2.5%	x
Cc1ccc(Oc2nc3ccccn3c(=O)c2/C=C(\C#N)C(=O)NC2CCS(=O)(=O)C2)c(C)c1 (stereo unspecified)	u	-6.7%	3.1%	u	0.9%	3.6%
CCc1ccc2oc(C(=O)NCC(c3ccc(Cl)cc3)N3CCOCC3)c(C)c2c1 (stereo unspecified)	8.2µM*	-8.4%	-1.6%	8.2µM*	x	4.7%
CN(Cc1ccccc1)S(=O)(=O)c1ccc(-c2cnc(C3CC3)o2)cc1	u	-6.6%	3.8%	u	x	17.2%
CCOC(=O)N1CCN(c2nc(-c3cccc(OC)c3)cc(C(F)(F)F)n2)CC1	u	-11.7%	1.9%	20.6µM*	-24.1%	-25.8%
CCN1CCCC1CNC(=O)c1ccc2c(c1)NC(=O)/C(=C\c1ccc(C)cc1)S2 (stereo unspecified)	u	-6.4%	7.2%	16.4µM*	-13.9%	14.3%
CCOC(=O)C1CCN(CCC(=O)Nc2ccc(C)c(C)c2)CC1	5.0%	-0.6%	-12.3%	10.3%	3.4%	17.0%
NS(=O)(=O)c1ccc(CNC(=O)c2ccc(NS(=O)(=O)c3ccc4[nH]c(=O)[nH]c4c3)cc2)cc1	17.0%	-0.5%	-2.3%[0.505 µM]	-1.7%	9.6%	-3.4%
CCN(CC)C(=O)CC(c1ccc(F)cc1)c1ccc(OC(C)C)cc1 (stereo unspecified)	x	-1.9%	2.7%	x	x	x
COc1ccc(C(=O)C2CCCN(Cc3ccc4nonc4c3)C2)c(OC)c1 (stereo unspecified)	11.6µM*	-18.6%	5.4%	u	-4.5%	3.3%
CCOC(=O)C(C)Sc1nc(-c2ccccn2)ncc1OC (stereo unspecified)	2.91µM*	-9.9%	2.9%	5.8µM*	u	7.9%

Compound activity as filed in PubChem BioAssay.
